# Compounds without any hit were thinned out: in the full panel of roughly 83,000, 20% have a hit.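 Note: values are percent growth. 100 is the growth of untreated cells, values between 100 and 0 indicate rising inhibition; between -100 and 0 indicates cell death.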 Unmarked numbers belong to inactive results. Activity calls are given as the source filed them. The calls were made as follows: active = growth percent below 10; inactive = the rest.
# Key:
# Test in all cases: NCI-60 one-dose screen, 48 h (100 = growth as untreated, 0 = no growth, -100 = all killed)
# Conditions in all cases: 10 µM
# [1] = tested on: NCI-H522 lung
# [2] = tested on: MDA-MB-231 breast
# [3] = tested on: RXF 393 renal
# [4] = tested on: SK-MEL-5 melanoma
# [5] = tested on: CCRF-CEM leukemia
# [6] = tested on: OVCAR-4 ovarian
# [7] = tested on: NCI/ADR-RES ovarian
# [8] = tested on: BT-549 breast
# [9] = tested on: MDA-MB-435 melanoma
# [10] = tested on: SW-620 colon
# [11] = tested on: MCF7 breast
# [12] = tested on: HCT-116 colon
# [13] = tested on: KM12 colon
# [14] = tested on: SNB-19 CNS
# [15] = tested on: HCC-2998 colon
# [16] = tested on: T-47D breast
# [17] = tested on: PC-3 prostate
Compound,growth [1],growth [2],growth [3],growth [4],growth [5],growth [6],growth [7],growth [8],growth [9],growth [10],growth [11],growth [12],growth [13],growth [14],growth [15],growth [16],growth [17]
CC1(C)CC(=O)C2=C(C1)N(Cc1ccc(C(=O)O)cc1)C1=C(C(=O)CC(C)(C)C1)C2c1ccc(Cl)cc1,84.9%,106%,111%,99.9%,102%,99.5%,95.3%,93.5%,102%,101%,89.6%,106%,108%,,,,
O=C(Nc1ccc(Oc2ncnc3scc(Nc4n[nH]c(=S)s4)c23)cc1)C1(C(=O)Nc2cccc(C(F)(F)F)c2)CC1,,92.7%,118%,95%,111%,108%,104%,96.1%,105%,103%,23.3%,99.7%,,,,,
COc1ccc(C2c3sc4ccc(C)cc4c3Oc3nc(N)nc(N)c32)cc1 (centres undefined),,89.3%,64.8%,92.9%,82.8%,85.8%,85.1%,84.5%,9.83% (active),84.8%,53.8%,86.9%,70.9%,84.5%,94%,,
O=C(Nc1ccc(OCc2ccc(F)cc2)cc1)Nc1ccc(Cl)c(C(F)(F)F)c1,,6.32% (active),-24.3% (active),-81.4% (active),,19%,4.62% (active),-15.9% (active),-12.4% (active),22.3%,3.2% (active),4.96% (active),11.1%,,1.98% (active),,
COc1cc(C2CC(c3ccc(Oc4ccc(Cl)cc4)cc3)=NN2c2nc(-c3ccc(Cl)cc3)c(C#N)c(N3CCOCC3)n2)cc(OC)c1OC (centres undefined),,100%,107%,97.8%,111%,103%,98.9%,116%,94.2%,101%,84.6%,106%,101%,102%,,91.8%,
O=C(Nc1ccc(OCC(=O)c2ccc(Cl)cc2)cc1)Nc1ccc(Cl)c(C(F)(F)F)c1,-12.4% (active),48.1%,-60.8% (active),53.8%,,38.1%,57.6%,76%,51.5%,47.7%,51.4%,50.8%,14.9%,,33.4%,,
Cn1cc(-c2nc(N)nnc2-c2c[nH]c3ccccc23)c2cc(Br)cnc21,,16.3%,6.16% (active),-81.3% (active),20.5%,32.1%,3.11% (active),-29.6% (active),-25.2% (active),24.7%,4.57% (active),7.04% (active),13.1%,,,,
O=C1NC2C=CC=CC2/C1=C1/SC(=S)N(C2CC(=O)N(c3ccc(Br)cc3)C2=O)C1=O (centres undefined),,101%,109%,100%,53.9%,93.1%,95.6%,101%,95.7%,93.4%,45.7%,103%,81.4%,,,,
COc1cccc(C(=O)CSc2nc(-c3ccc(OCc4ccccc4)c(OC)c3)c(C#N)c(=O)[nH]2)c1,,91.1%,93%,98.5%,101%,96.8%,96.9%,102%,95.7%,102%,91.3%,99.6%,104%,,,,103%
